Assay results taken from PubChem BioAssay.
For some of these results: Entries with a potency or affinity are not part of this list. Activity calls are given as the source filed them. Unless noted, no rule for the calls is given here.

How the values were obtained:
[1] = target: Calcium-dependent protein kinase 1 (Plasmodium falciparum (isolate 3D7)) (UniProt P62344); assay: PfCDPK1 kinase inhibitors, biochemical, TCAMS library (AID 1159585; cut-off not given, nearly all actives have IC50 up to about 0.98 µM;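 also: inhibitors leave more ATP so luminescence rises with inhibition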); conditions: recombinant PfCDPK1, Kinase-Glo ATP depletion luminescence
Chain of Calcium-dependent protein kinase 1 (Plasmodium falciparum (isolate 3D7)) (P62344 whole entry, looked up): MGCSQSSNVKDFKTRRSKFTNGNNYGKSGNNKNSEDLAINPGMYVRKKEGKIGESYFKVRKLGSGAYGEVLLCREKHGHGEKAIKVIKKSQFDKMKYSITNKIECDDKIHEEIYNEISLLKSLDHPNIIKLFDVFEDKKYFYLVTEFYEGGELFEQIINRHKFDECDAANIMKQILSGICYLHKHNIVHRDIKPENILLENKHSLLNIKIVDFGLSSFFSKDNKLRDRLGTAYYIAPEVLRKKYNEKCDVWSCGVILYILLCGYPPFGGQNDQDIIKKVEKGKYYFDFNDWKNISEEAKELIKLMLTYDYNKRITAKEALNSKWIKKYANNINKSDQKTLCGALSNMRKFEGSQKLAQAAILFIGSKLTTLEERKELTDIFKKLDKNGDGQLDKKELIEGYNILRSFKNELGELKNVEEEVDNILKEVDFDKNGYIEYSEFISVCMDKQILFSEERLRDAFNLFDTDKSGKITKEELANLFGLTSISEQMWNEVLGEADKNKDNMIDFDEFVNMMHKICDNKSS

[2] = target: Plasmodium falciparum protein kinase 6 (PK6, PF3D7_1337100) (UniProt Q8IDW1); assay: PfPK6 kinase inhibitors, biochemical, TCAMS library (AID 1159586); conditions: recombinant PfPK6, Kinase-Glo ATP depletion luminescence
Chain of Plasmodium falciparum protein kinase 6 (PK6, PF3D7_1337100) (Q8IDW1 1-305): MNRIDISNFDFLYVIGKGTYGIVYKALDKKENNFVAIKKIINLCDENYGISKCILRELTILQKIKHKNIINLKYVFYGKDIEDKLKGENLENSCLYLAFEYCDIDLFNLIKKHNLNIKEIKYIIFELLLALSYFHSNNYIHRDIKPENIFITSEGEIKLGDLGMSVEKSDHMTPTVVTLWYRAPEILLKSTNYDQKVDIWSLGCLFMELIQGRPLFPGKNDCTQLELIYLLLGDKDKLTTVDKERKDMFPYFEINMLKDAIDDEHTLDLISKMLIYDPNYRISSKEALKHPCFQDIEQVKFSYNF

[3] = target: Protein kinase 7 (PK7), Plasmodium falciparum 3D7 (PF3D7_0213400) (UniProt Q7YTF7); assay: inhibition of Plasmodium PK7 catalytic activity – biochemical, TCAMS antimalarial set, Kinase-Glo luminescence (AID 1159587); conditions: recombinant PfPK7, Kinase-Glo ATP depletion luminescence
Chain of Protein kinase 7 (PK7), Plasmodium falciparum 3D7 (PF3D7_0213400) (Q7YTF7 1-343): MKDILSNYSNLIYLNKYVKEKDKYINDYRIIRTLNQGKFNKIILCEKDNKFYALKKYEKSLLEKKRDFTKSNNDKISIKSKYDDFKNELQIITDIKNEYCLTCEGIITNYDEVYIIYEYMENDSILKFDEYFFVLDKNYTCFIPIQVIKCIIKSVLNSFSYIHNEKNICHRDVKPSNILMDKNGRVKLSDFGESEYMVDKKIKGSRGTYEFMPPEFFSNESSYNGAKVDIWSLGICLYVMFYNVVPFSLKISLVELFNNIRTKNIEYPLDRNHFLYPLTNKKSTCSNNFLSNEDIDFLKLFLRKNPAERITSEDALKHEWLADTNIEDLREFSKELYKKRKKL

[4] = target: Calcium-dependent protein kinase 4 (Plasmodium falciparum (isolate 3D7)) (UniProt Q8IBS5); assay: PfCDPK4 kinase inhibitors, biochemical, TCAMS library (AID 1159588; cut-off not given, nearly all actives have IC50 up to about 0.91 µM); conditions: recombinant PfCDPK4, Kinase-Glo ATP depletion luminescence
Chain of Calcium-dependent protein kinase 4 (Plasmodium falciparum (isolate 3D7)) (Q8IBS5 whole entry, looked up): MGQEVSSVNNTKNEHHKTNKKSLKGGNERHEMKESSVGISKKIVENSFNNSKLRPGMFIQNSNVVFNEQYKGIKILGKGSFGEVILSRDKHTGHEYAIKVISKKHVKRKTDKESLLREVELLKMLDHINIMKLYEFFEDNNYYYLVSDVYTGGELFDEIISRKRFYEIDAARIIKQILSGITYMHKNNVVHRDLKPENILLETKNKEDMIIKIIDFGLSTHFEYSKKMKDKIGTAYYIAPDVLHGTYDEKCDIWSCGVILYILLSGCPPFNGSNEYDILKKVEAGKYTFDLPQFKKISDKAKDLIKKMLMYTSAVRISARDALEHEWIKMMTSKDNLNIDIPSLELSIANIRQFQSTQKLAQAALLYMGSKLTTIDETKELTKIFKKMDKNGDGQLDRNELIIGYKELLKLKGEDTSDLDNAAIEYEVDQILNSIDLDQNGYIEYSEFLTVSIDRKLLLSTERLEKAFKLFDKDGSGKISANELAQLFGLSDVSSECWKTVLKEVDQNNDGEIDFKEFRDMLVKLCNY

Measured: outcome

Nc1ccc(-c2nc3cc(C4=N[C@@H]5CCCC[C@@H]5N4)ccc3o2)cc1[N+](=O)[O-]
inactive: all assays above

Cc1cccc2[nH]c(-c3cccc(-c4cccc(NC(=O)Cc5ccc[n+]([O-])c5)c4)c3)nc12
inactive: all assays above

CCn1c(/C=C/c2cc(Br)ccc2O)nc2ccccc2c1=O
inactive: all assays above

CN(C)c1nc(N/N=C/c2cc(Cl)ccc2O)nc(Nc2ccc(F)cc2)n1
inactive: all assays above

Oc1ccc(/C=N/NC(=S)Nc2cccc3ccccc23)c(O)c1
inactive: all assays above

O=[N+]([O-])c1cccc(-c2nc3ccc(C4=N[C@@H]5CCCC[C@@H]5N4)cc3[nH]2)c1
inactive: all assays above

Oc1ccc2ccccc2c1/C=N/Nc1nc(Nc2ccccc2)nc(N2CCOCC2)n1
inactive: all assays above

CN(C)c1nc(NCc2ccccc2)nc(N/N=C/c2cc([N+](=O)[O-])ccc2O)n1
inactive: all assays above

C/C(=N\O)C1=C(O)C(c2ccccc2)N(c2ccccc2)C1=O (centres undefined)
inactive: all assays above

CCOc1cc(/C=C/c2nc3ccccc3c(=O)[nH]2)cc(Cl)c1O
inactive: all assays above

CCC[C@@H]([C@H](CC1CCCCC1)C(=O)N[C@H](C(=O)Nc1ccccn1)[C@H](C)CC)N(O)C=O
inactive: all assays above

Cc1[nH]c2ccccc2c1/C=N/Nc1nc(Nc2ccccc2)nc(Nc2ccccc2)n1
inactive: all assays above

CN(C)c1cc(N/N=C/c2cc(Cl)ccc2O)nc(N(C)C)n1
inactive: all assays above

COc1ccc(Nc2nc(N/N=C/c3cc(Br)ccc3O)nc(Nc3ccc([N+](=O)[O-])cc3)n2)cc1
inactive: all assays above

c1cc2nc(CCCCc3nc4ccc(C5=N[C@@H]6CCCC[C@@H]6N5)cc4[nH]3)[nH]c2cc1C1=N[C@@H]2CCCC[C@@H]2N1
inactive: all assays above

O=[N+]([O-])c1ccc(Nc2nc(N/N=C/c3cc(Cl)cc(Cl)c3O)nc(Nc3ccccc3)n2)cc1
inactive: all assays above
